The structures appear in SMILES notation. In all, about 310,000 compounds went through this assay and about 1,000 (0.32%) were called active. Only a sample is shown. Measured potencies and affinities stand elsewhere. Values without a mark were called inactive. The rule behind the calls is not given here.

This assay is described as follows: PhoP regulon inhibitors, Salmonella typhi PhoP promoter GFP reporter, confirmatory (AID 1850).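 Note: 0% = induced wells with vehicle and 100% = uninduced wells.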 As to conditions: fluorescence, 4 h, at 50 µM, stronger effect = higher value.
As to `O=C(N1CCOCC1)N1CCN(S(=O)(=O)N2CCCCC2)CC1`, the inhibition (as a rule, the change of the read-out against control, counted positive when it falls) is 5.81%.
Next, `COc1ccc(NC2CCCN(C(=O)C3=NN(C)C(=O)CC3)C2)cc1OC` (stereo unspecified): -1.12%; `Cc1cccc(N2CCN(Cc3nc(-c4cccc(Cl)c4)oc3C)CC2)n1`: -3.9%.
Turning to `Oc1[nH]c2ccc(Br)cc2c1N=Nc1ccc(F)cc1`, the inhibition is -81.9%.
`Cc1cc(=O)c2cc(Br)ccc2[nH]1`: the inhibition is 6.88%.
Next, `O=C(NCC1CCCO1)c1onc(CSc2ccc(F)c(F)c2)c1C(=O)O` (stereo unspecified): 1.53%.
Next, `C=CCNC(=O)CN1CCC(c2nc3cc(C)c(C)cc3[nH]2)CC1`: 2.77%.
As for `O=[N+]([O-])c1ccc(/C=N/N2CCCCC2)cc1`, the inhibition was 2.58%.
Take `CCOc1ccc(-c2c(C(=O)N/N=C/c3ccc(OC)cc3)nnn2-c2nonc2N)cc1`: the inhibition was -14%.
Regarding `O=C(Cc1ccc(Cl)cc1)Nc1ccc(S(=O)(=O)Nc2cnc3ccccc3n2)cc1`, the inhibition was -6.63%.
Consider `CC1CCCCC1NC(=O)c1ccc(NS(=O)(=O)c2ccc3[nH]c(=O)[nH]c3c2)cc1` (stereo unspecified), for which the inhibition was 0.81%.
With `Cc1ccc(NC(=O)c2cc([N+](=O)[O-])ccc2Cl)c(O)c1`, the inhibition is 4.62%.
`CC(=O)Oc1c(C)cc(Cl)cc1C(=O)Nc1ccc([N+](=O)[O-])cc1Cl`: the inhibition was 3.87%.
Next, `CC[C@H](C)Cc1cn([C@@H](CCCCN)C(=O)NCCCCCCCCCCC(=O)N2CCNCC2)nn1`: 1.01%.
Next, `CCOC(=O)N1CCN(C(=O)c2cc(COc3ccc4ncccc4c3)on2)CC1`: -2.35%; `COc1cccc(CNCCc2ccccc2)c1OC`: 15.4%.
Take `CCc1ccc(CNCCc2ccc(F)cc2)cc1`: the inhibition was 7.65%.
Consider `COc1cc(OC)c(OC)cc1CNCCc1cccc(F)c1`, for which the inhibition was 3.05%.
Consider `CCc1ccc(CNCCc2ccccc2F)cc1`, for which the inhibition is 19.3%.
As to `COc1cc(OC)c(OC)cc1CNCCc1ccc(F)cc1`, the inhibition is 1.12%.
In the case of `COc1cccc(CNCCc2cccc(F)c2)c1OC`, the inhibition is 6.94%.
For `Fc1ccc(CNCCc2ccccc2F)cc1`, the inhibition is 20.1%.
For `Fc1ccc(CCNCc2cccc(Cl)c2)cc1`, the inhibition was -1.17%.
As for `CCN(c1ccccc1)S(=O)(=O)c1csc(C(N)=O)c1`, the inhibition was 1.57%.
Next, `O=C(CS(=O)(=O)c1ccc(Cl)cc1)Nc1nnc(-c2cccs2)o1`: -4.66%; `CC(C)C(NC(=O)/C=C/c1cccc([N+](=O)[O-])c1)C(C)C`: -9.13%.
As for `CCOC(=O)N1CCC(NC(=O)c2cnn3c(C(F)(F)F)cc(-c4cccc(OC)c4)nc23)CC1`, the inhibition was -1%.
Next, `COc1ccccc1S(=O)(=O)CC(O)COc1ccccc1Cl` (stereo unspecified): -5.18%; `CN(CCc1ccccn1)C(=O)Nc1ccc(F)cc1`: -7.13%.
As for `COc1ccc(-c2ccc(CCC(=O)O)n2NC(=O)c2cccs2)cc1`, the inhibition is -5.76%.
Next, `CN(CC(=O)Nc1ccccc1Cl)C(=O)COC(=O)c1cc([N+](=O)[O-])ccc1N1CCOCC1`: -1.8%; `c1csc(CNCc2ccncc2)c1`: 1.76%.
On to `Fc1ccc(CNCCc2ccccc2)cc1`, for which the inhibition is 14.4%.
Next, `Brc1ccc(CNCc2cccs2)cc1`: -4.52%; `Fc1ccc(CNCc2ccccc2Cl)cc1`: 10.6%; `O=C(COc1ccc(Br)cc1)N1CCN(Cc2c[nH]c3ccccc23)CC1`: 1.07%.
For the compound `O=C(NCc1ccco1)/C(=C\c1ccco1)NC(=O)c1ccco1`, the inhibition was -9.29%.
Under `CC1=NN(c2ccc([N+](=O)[O-])cc2)C(c2ccccc2)C1` (stereo unspecified) stands -7.1%; under `CC1(C)CC(=O)C2=C(C1)NC(=O)CC2c1cc(F)ccc1F` (stereo unspecified), 8.24%; under `CC1(C)C2CCC1(CS(=O)(=O)N1CCN(c3ccc(F)cc3)CC1)C(=O)C2` (stereo unspecified), -7.85%.
Turning to `COc1ccc(S(=O)(=O)NC(C)C(=O)NCc2cccnc2)cc1Cl` (stereo unspecified), the inhibition was -1.39%.
Consider `Cc1ccc2c(c1)C1CN(C)CCC1N2S(=O)(=O)c1ccccc1` (stereo unspecified), for which the inhibition was 4.23%.
Regarding `Cc1ccc2c(c1)[C@@H]1CN(C)CC[C@@H]1N2S(=O)(=O)c1ccc([N+](=O)[O-])cc1`, the inhibition is 0.95%.
For `CN(C)c1cc[n+](CC(=O)c2ccc(OC(F)F)cc2)cc1`, the inhibition was 19.8%.
On to `COc1ccc(CNC(=O)c2cc(COc3c(F)cccc3F)on2)cc1OC`, for which the inhibition is -2.31%.
Take `O=C(O)CCc1ccc(-c2ccc(Br)cc2)n1-c1cccc(O)c1`: the inhibition is -2.3%.
As for `CCCCCOC(=O)CSc1nc2c(c(=O)[nH]c(=O)n2C)n1CCc1ccccc1`, the inhibition was 2.47%.
Next, `COCc1c(C(=O)OCC(=O)N2c3ccccc3CC2C)oc2ccccc12` (stereo unspecified): -3.75%; `CC(C)CCC(CCNCc1ccccn1)c1ccc2c(c1)OCO2` (stereo unspecified): 21.8%; `CC(C)C(CCNCc1ccccn1)c1ccc(Cl)cc1` (stereo unspecified): -0.74%.
Turning to `CC(=O)n1cc([C@H]2C=C(C(N)=O)O[C@@H](OCc3ccc(CO)cc3)C2)c2ccccc21`, the inhibition was 2.45%.
As to `CCCOC(=O)C[N+](C)(C)CCOC1CC2CCC1(C)C2(C)C` (stereo unspecified), the inhibition is -4.95%.
Take `CCCCOC(=O)C[N+](C)(C)CCOC1CC2CCC1(C)C2(C)C` (stereo unspecified): the inhibition was -1.52%.
As to `Cc1ccc(Nc2ccc([N+](=O)[O-])ccc2=O)cc1`, the inhibition is -3.8%.
Next, `Cc1cccc(C(=O)NCC(=O)N2CCN(c3ccc(Cl)cc3)CC2)c1`: 4.53%.
Under `Cc1cc(C)nc(NCCO)n1` stands 1.84%.
Under `Fc1ccccc1Sc1ccccc1CNC1=NCCN1` stands 2.16%; under `Fc1ccc(Sc2ccccc2CNC2=NCCN2)cc1`, -8.62%.
Consider `COc1ccc(C)cc1NC(=O)C1CCN(S(=O)(=O)c2ccc3c(c2)NC(=O)CO3)CC1`, for which the inhibition is -3.38%.
Regarding `CCCCn1c(N)c(N(CC(C)C)C(=O)c2cc(-c3ccc(OC)c(OC)c3)nc3ccccc23)c(=O)[nH]c1=O`, the inhibition was 11.8%.
Under `CC(=O)c1cc(C(=O)NC2CCCc3c2cnn3-c2cc(C)cc(C)c2)[nH]n1` (stereo unspecified) stands -9.06%; under `O=C(Nc1nc2ccccc2[nH]1)c1cccc(F)c1`, 0.03%.
Next, `CC(C)n1cnc2c(Nc3cccc(F)c3)nc(NCCO)nc21`: -14.7%.
As for `Cc1cccc(OCc2nnc3n2CCCCC3)c1`, the inhibition was -4.01%.
Turning to `CCOC(=O)N1CCN(S(=O)(=O)c2ccc(C(=O)Nc3nnc(CSC)o3)cc2)CC1`, the inhibition is -31.1%.
Turning to `CC(OC(=O)c1ccccc1Nc1ccc(SC(F)F)cc1)C(N)=O` (stereo unspecified), the inhibition was -1.22%.
On to `C#CCOCCOCCOCCNc1nc(N2CCN(C(=O)CCCCCCCCCCNC(=O)[C@@H](CCSC)n3cc(CCO)nn3)CC2)nc(N2CCN(C(=O)CCCCCCCCCCNC(=O)[C@H](CCC(=O)O)n3cc(CCCCCN)nn3)CC2)n1`, for which the inhibition is 1.19%.
Under `C#CCOCCOCCOCCNc1nc(N2CCN(C(=O)CCCCCCCCCCNC(=O)[C@@H](CCSC)n3cc(CCO)nn3)CC2)nc(N2CCN(C(=O)CCCCCCCCCCNC(=O)[C@H](CCSC)n3cc(CCO)nn3)CC2)n1` stands 2.16%; under `C#CCOCCOCCOCCNc1nc(N2CCN(C(=O)CCCCCCCCCCNC(=O)[C@@H](CCSC)n3cc(CCO)nn3)CC2)nc(N2CCN(C(=O)CCCCCCCCCCNC(=O)[C@H](CO)n3cc(CCCCCN)nn3)CC2)n1`, 14.1%.
For `C#CCOCCOCCOCCNc1nc(N2CCN(C(=O)CCCCCCCCCCNC(=O)[C@H]([C@@H](C)CC)n3cc(CCCCN=C(N)N)nn3)CC2)nc(N2CCN(C(=O)CCCCCCCCCCNC(=O)[C@H](CO)n3cc(CCCSC)nn3)CC2)n1`, the inhibition is 0.56%.
For the compound `CC(=O)Oc1ccc(C(=O)Nc2cc(C)on2)cc1`, the inhibition is 3.46%.
Under `Nc1cccc(C(=O)N/N=C/c2ccsc2)c1` stands -10.7%.
With `N=C(N)N=Nc1c(O)[nH]c2ccc(Br)cc12`, the inhibition was -13.7%.
In the case of `Oc1[nH]c2ccc(Br)cc2c1N=NC(=S)Nc1ccc(F)cc1`, the inhibition was 14.4%.
On to `O=C(N=Nc1c(O)[nH]c2ccccc12)c1ccc(CN2CCOCC2)cc1`, for which the inhibition is 8.21%.
Under `NC(=S)N=Nc1c(O)[nH]c2ccccc12` stands -2.48%; under `COc1ccc(C(=O)C(Cc2cc(C(C)=O)ccc2OC)N2CCCC2)cc1` (stereo unspecified), -6.51%; under `O=C(Nc1cccc(S(=O)(=O)N2CCOCC2)c1)c1cnccn1`, -6.33%.
As for `Cn1c(-c2ccc(F)cc2)cnc1NCc1cccc([N+](=O)[O-])c1`, the inhibition was 9.25%.
Next, `Fc1ccc(Nc2nc(N3CCOCC3)nc(N3CCOCC3)n2)cc1`: 4.25%; `COc1ccc(N2CCN(c3nc(Cl)nc(Nc4ccc(F)cc4)n3)CC2)cc1`: -8.76%; `CCCOc1cc2c(C#N)c(N3CCCC3)nc(N)c2c(N)n1`: 1.34%.
Turning to `N#Cc1c(N)c(C#N)c(-c2ccc3c(c2)OCO3)c2c1CCCC2`, the inhibition was -3.29%.
`Nc1c(-c2ccc(Cl)cc2)cnc2ncnn12`: the inhibition is 8.81%.
With `O=[N+]([O-])c1ccc(-c2cnc[nH]2)cc1`, the inhibition is 1.02%.
For the compound `Nc1ncc(-c2ccc([N+](=O)[O-])cc2)cn1`, the inhibition is 4.2%.
`Nc1ncncc1-c1ccc2ccccc2c1`: the inhibition is -7.33%.
Next, `COc1ccc2cc(C(=O)C3CCCN(C(=O)c4cnccn4)C3)ccc2c1` (stereo unspecified): 8.69%; `CCc1ccccc1NC1=NCC(=O)N1C1CCCC1`: 0.33%; `COc1ccc(Nc2nc(C)cc(C)c2C#N)c(OC)c1`: -0.58%.
For `COc1ccccc1CNC(=O)C1CCCN(S(C)(=O)=O)C1` (stereo unspecified), the inhibition is -3.93%.

These data come from PubChem BioAssay AID1850 (Southern Research Specialized Biocontainment Screening …, 2009).
